# Test results: publication PMC4336329 (PLoS ONE, 2015)
# The campaign covered roughly 310,000 compounds. About 2,200 (0.71%) showed an effect of 50% or more. The effect is printed as a negative number. The entries come from a sample that favours strong results as a whole.
# Target: human ether-à-go-go-related gene (hERG) potassium channel (human, UniProt Q12809)
# Experiment: primary screen, population patch clamp on CHO cells stably expressing hERG; higher = less effect of the substance
# Chain of human ether-à-go-go-related gene (hERG) potassium channel (Q12809 whole entry, looked up): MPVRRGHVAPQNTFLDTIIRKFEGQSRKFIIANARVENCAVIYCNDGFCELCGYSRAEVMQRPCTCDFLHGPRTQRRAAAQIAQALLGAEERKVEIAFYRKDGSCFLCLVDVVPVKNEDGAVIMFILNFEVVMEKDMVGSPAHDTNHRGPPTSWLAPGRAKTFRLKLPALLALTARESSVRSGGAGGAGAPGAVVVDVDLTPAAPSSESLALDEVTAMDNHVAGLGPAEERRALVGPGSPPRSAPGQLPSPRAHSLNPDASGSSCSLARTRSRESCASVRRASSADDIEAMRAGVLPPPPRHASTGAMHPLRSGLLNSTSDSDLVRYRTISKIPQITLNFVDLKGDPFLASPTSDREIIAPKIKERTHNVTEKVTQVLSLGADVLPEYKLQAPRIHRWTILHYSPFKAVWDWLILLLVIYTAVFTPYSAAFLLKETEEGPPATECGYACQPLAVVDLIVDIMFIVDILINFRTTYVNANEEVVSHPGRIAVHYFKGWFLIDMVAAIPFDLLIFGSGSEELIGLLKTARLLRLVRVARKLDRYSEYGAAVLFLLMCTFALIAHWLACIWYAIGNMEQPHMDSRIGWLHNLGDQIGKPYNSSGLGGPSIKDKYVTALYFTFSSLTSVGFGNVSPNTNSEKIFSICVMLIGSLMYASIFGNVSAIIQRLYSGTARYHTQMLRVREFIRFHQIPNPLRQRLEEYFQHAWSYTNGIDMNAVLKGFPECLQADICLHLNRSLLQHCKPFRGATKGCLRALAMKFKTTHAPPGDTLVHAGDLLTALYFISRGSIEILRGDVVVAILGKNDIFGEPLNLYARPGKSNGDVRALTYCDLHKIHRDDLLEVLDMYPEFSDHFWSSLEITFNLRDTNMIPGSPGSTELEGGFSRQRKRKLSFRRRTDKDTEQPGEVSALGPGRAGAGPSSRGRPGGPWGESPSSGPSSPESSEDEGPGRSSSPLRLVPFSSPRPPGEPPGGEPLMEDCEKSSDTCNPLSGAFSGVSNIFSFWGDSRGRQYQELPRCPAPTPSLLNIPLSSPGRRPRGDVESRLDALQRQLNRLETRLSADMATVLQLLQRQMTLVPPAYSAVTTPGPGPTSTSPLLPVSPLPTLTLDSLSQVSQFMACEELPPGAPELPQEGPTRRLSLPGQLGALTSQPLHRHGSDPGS
row,Compound,"hERG current change (%, negative = inhibition) at 1uM"
1,O=C(CSCc1ccccc1)N/N=C/c1cc2c(cc1Br)OCO2,8.61%
2,COCCNC(=S)N/N=C/c1ccc([N+](=O)[O-])cc1,12%
3,O=C(NC1CCCCC1)c1ccccc1NC(=O)C1CC(=O)N(c2ccc(Cl)cc2)C1 (stereo not drawn),13.2%
4,O=C(Nc1ccc(Cn2nnc3ccccc32)cc1)c1ccco1,9.6%
5,COc1ccc(OCCSc2nc(N)cc(N)n2)cc1,-5.65%
6,COc1ccc(CC(=O)Oc2cc(C)[nH]c(=O)c2[N+](=O)[O-])cc1,4.19%
7,O=P1(O)C=C(c2ccccc2)OC(c2ccccc2)=C1,14.1%
8,CCC(CC)c1nnc(NC(=O)c2ccc(N3CCCCC3)c([N+](=O)[O-])c2)s1,-9.23%
9,COc1cc(OC)cc(C(=O)N2CCC(C(=O)c3ccc(F)cc3)CC2)c1,-1.28%
10,CC1CCCN(CCOCCOc2ccc(Br)cc2Cl)C1.O=C(O)C(=O)O (stereo not drawn),-7.22%
11,Cc1cc(N2C3CCC2CC(O)(c2ccc(F)cc2)C3)nc(-c2ccccc2)n1 (stereo not drawn),9%
12,Cc1ccc(C(=O)N/C(=C\c2ccccc2)C(=O)NCc2ccncc2)cc1,-77.1%
13,COc1cccc(C(=O)CN(C(=O)c2ccc(Cl)cc2Cl)N2C(=O)c3ccccc3C2=O)c1,8.71%
14,COc1ccc(NC(=O)CN2CCCN(S(=O)(=O)c3ccc(F)cc3)CC2)c(OC)c1,-8.18%
15,OCCOc1ccc(CN2CCN(CCCc3ccccc3)C(CCO)C2)cc1 (stereo not drawn),-19.8%
16,Cc1ccccc1NC(=O)CCCN1C(=O)C2CC=CCC2C1=O (stereo not drawn),14.5%
17,Cc1[nH]c2ccc(Br)cc2c(=S)c1C/C=C/Cl,5.3%
18,O=C1NC(=O)C(CCc2ccncc2)(Cc2ccc3c(c2)OCO3)C(=O)N1CCc1ccccc1 (stereo not drawn),-10.8%
19,CC1CCc2c(sc(NC(=O)C(=O)NCc3ccco3)c2C#N)C1 (stereo not drawn),-63.6%
20,COc1ccc(CCNC(=O)c2cnc3ccccn3c2=O)cc1,-1.13%
21,O=C(c1cc2ccccc2o1)c1nc2c(n1O)CCCCC2,9.78%
22,Cl.O=C(COc1ccc(Br)cc1CNCCc1ccccc1)NCc1ccccc1,-11.5%
23,Cc1cc(C)nc(/N=C(\N)Nc2ccc(SC(F)F)cc2)n1,-52.9%
24,CC(=O)N1CCN(C(=O)c2ccc(OC3CCN(CCc4ccccc4)CC3)cc2)CC1,14.6%

row,Compound,"hERG current change (%, negative = inhibition) at 1uM"
1,COc1cc2c(cc1OC)C(=O)Cc1ccc3c(c1CN(C)CC2)OCO3,-39.4%
2,N=c1c(C(=O)NCC2CCCO2)cc2c(=O)n3ccccc3nc2n1Cc1ccco1 (stereo not drawn),-83.1%
3,CCN(CC)CCCNC(=O)c1nn(-c2cccc(OC)c2)c(=O)c2ccccc12,-66.9%
4,CCCn1nc(C(=O)Nc2ccc(N3CCOCC3)cc2)c2ccccc2c1=O,1.6%
5,CCSCc1nnc(SCC(=O)c2ccc(OC)cc2)n1C,2.03%
6,N#Cc1c(N2CCCC(O)C2)nc(N)c2c(N)nc3c(c12)CC(=O)N3C12CC3CC(CC(C3)C1)C2 (stereo not drawn),8.76%
7,OCC1(Cc2ccccc2)CCN(Cc2ccc(C(F)(F)F)cc2)CC1,-6.85%
8,O=[N+]([O-])c1ccccc1/C=C/C=N/N1CCCCC1,13%
9,O=C(CCc1ccccc1)Nc1ccnn1C1CCN(Cc2ccc(OCCO)cc2)CC1,-9.11%
10,CC(C)CCN1C(Nc2ccccc2)=NC[C@@H]1Cc1ccccc1,-15%
11,CN(Cc1ccc(F)cc1)C(=O)c1ccc(NC(=O)CC2SC(N3CCCC3)=NC2=O)cc1 (stereo not drawn),8.82%
12,O=S(=O)(Nc1cc(Sc2cccc3cccnc23)c(O)c2ccccc12)c1ccc(F)cc1,13.4%
13,O=[N+]([O-])c1cccc(CN2CCC(Cc3ccccc3)CC2)c1,-45.6%
14,COc1ccc(C[C@H]2CN3C(=NC[C@@H]3C(C)C)N2CCNC(=O)c2ccc(C)c(Br)c2)cc1,-66.8%
15,OC(COC(c1ccc(Cl)cc1)c1ccc(Cl)cc1)CN1CCCC1 (stereo not drawn),-75.2%
16,Cc1ccc(CNC(=O)CSc2nc3ccccc3c(=O)n2CCCO)cc1,-51.3%
17,O=C(c1cncc(Br)c1)N1CCN(c2ccc(N3CCOCC3)nn2)CC1,9.87%
18,COC(=O)c1[nH]c2ccc(Br)cc2c1NC(=O)CN1CCN(C2CCCCC2)CC1,-85.1%
19,CCc1cc2c(SCC(=O)N(C)C3CCS(=O)(=O)C3)ncnc2s1 (stereo not drawn),-7.21%
20,CCOc1ccc(NC(=S)N2CCC(NC(=O)c3ccccc3)CC2)cc1,-3.48%
21,Cc1cccc(OCC(O)Cn2c(=N)n(CCN3CCCCC3)c3ccccc32)c1.Cl (stereo not drawn),-59.8%
22,O=C(NCc1cccs1)c1ccccc1,7.23%
23,O=C(CN1CCN(Cc2ccccc2Cl)CC1)N=Nc1c(O)[nH]c2ccccc12,-5.17%
24,COCCc1ncc(CN2CCC(C(=O)Nc3ccc(-n4cccn4)cc3)CC2)cn1,-5.56%

row,Compound,"hERG current change (%, negative = inhibition) at 1uM"
1,CCCOc1ccc(/C=c2\sc3nc(-c4ccco4)nn3c2=O)cc1OCC,5.32%
2,CCOC(=O)c1oc2ccccc2c1NC(=O)COc1cccc(OC)c1,14.2%
3,CC1CCCCN1CC(O)COc1ccc(OCC(O)CN2CCCCC2C)cc1 (stereo not drawn),13.5%
4,CC1CC(C)(C)NC(=S)N1CCCC(=O)N1CCN(c2ccc(F)cc2)CC1 (stereo not drawn),-4.06%
5,COc1ccc(F)cc1C(=O)C1CCCN(Cc2cccn2-c2ccccn2)C1 (stereo not drawn),-89.9%
6,O=C(c1sc2ccccc2c1Cl)N1CCN(c2ncccn2)CC1,6.43%
7,Cc1nc2ccccn2c1CN(C)C(=O)C1CCC(=O)N(Cc2cccc(F)c2)C1 (stereo not drawn),-58%
8,Cc1cc(C)c(S(C)(=O)=O)c(S(=O)c2ccc(Cl)cc2)n1 (stereo not drawn),3.19%
9,CC(=O)Oc1ccc(/C(C)=N/N2CCN(Cc3ccc(C)cc3)CC2)cc1,-69.8%
10,CCN(CC)S(=O)(=O)c1ccc2c(c1)N(CC(=O)Nc1ccc(NC(C)=O)cc1)C(=O)CO2,10.6%
11,CCN1CCN(c2nn3c(=O)c4ccccc4nc3c3ccccc23)CC1,-71.5%
12,c1ccc(CN2C3=NCCN3c3ccccc32)cc1,2.38%
13,N#Cc1ccccc1NC(=O)C1SC(=Nc2ccccc2)C(C(=O)Nc2ccc(Cl)cc2)=C1N (stereo not drawn),6.56%
14,CCOc1ccc(S(=O)(=O)Nc2cccc(OC)c2)cc1,-5.91%
15,Cc1ccc(-c2cc(C(=O)Nc3ccc(S(=O)(=O)Nc4onc(C)c4C)cc3)[nH]n2)c(O)c1,-1.84%
16,Cc1ccc(C(=O)N/C(=C/c2cccs2)C(=O)NCCCn2ccnc2)cc1,-50%
17,Cc1ccc(Cn2ncc3c(NCCN(C)C)ncnc32)cc1,1.2%
18,CN(C)c1ccc(/C=C(\NC(=O)c2ccccc2)C(=O)NCCCn2ccnc2)cc1,9.45%
19,Cn1c(=O)c(Nc2ccc(Cl)cc2)c2c3c(cccc31)C(=O)c1ccccc1-2,14.9%
20,COC(=O)c1cc(Br)c(=O)n(-c2ccc(OC)cc2)c1,5.39%
21,Cc1cc(C)c2cc(CN(CCO)C(=O)Nc3ccc(Cl)cc3)c(=O)[nH]c2c1,3.03%
22,CCCCN(CC)Cc1c(C)[nH]c2c(ccc3ccccc32)c1=O,-49.6%
23,COc1ccc(C(=O)N/C(=C\c2ccccc2)C(=O)NCCCn2ccnc2)cc1,-18.2%
24,Cc1ccc2cc(CN(Cc3ccco3)C(=O)C3CCCCC3)c(=O)[nH]c2c1C,6.2%

row,Compound,"hERG current change (%, negative = inhibition) at 1uM"
1,O=C(NCCc1nc2ccccc2[nH]1)/C(=C/c1ccc2c(c1)OCO2)NC(=O)c1ccccc1,-14.2%
2,CC[n+]1c(/C=C/N(C)c2ccccc2)oc2ccccc21.O=S(=O)([O-])CCO,12%
3,CCOC(=O)C1(Cc2ccccc2C(F)(F)F)CCN(CCCn2cccn2)CC1,-49.2%
4,Cl.OC(COc1ccccc1F)CN1CCC(Cc2ccccc2)CC1 (stereo not drawn),-55.7%
5,Cc1ccc(COc2coc(CN3CCN(C(=O)c4ccco4)CC3)cc2=O)cc1,-16.4%
6,CCOc1ccc(N(CC(=O)NCc2cccnc2)S(=O)(=O)c2ccc(F)cc2)cc1,7.16%
7,COc1ccc(C)cc1S(=O)(=O)NCC(c1ccc2c(c1)OCO2)N1CCN(C)CC1 (stereo not drawn),-54.9%
8,Cc1ccc(C(=O)N/C(=C/c2ccc(-c3ccc([N+](=O)[O-])cc3)o2)C(=O)NCCCN(C)C)cc1,-78%
9,CCOc1ccccc1-n1c(SCC(=O)NC(C)CC)nnc1-c1ccoc1C (stereo not drawn),-2.44%
10,CCN1CCN(CCCOc2ccccc2-c2ccccc2)CC1.O=C(O)C(=O)O,-16.6%
11,CCCCc1nc(Cl)c(C#N)c2c1CCCC2,5.82%
12,CCCCSc1nnc(-c2ccc(NC(=O)CCc3ccccc3)cc2)n1C,19.5%
13,O=C1N/C(=N/N=C/c2ccc(O)cc2)SC1Cc1ccccc1 (stereo not drawn),-0.776%
14,Cc1onc(-c2ccccc2)c1C(=O)OCc1nnc(-c2ccccc2)o1,5.73%
15,S=C(N/N=C/c1ccco1)NC1CC2CCC1C2 (stereo not drawn),8.84%
16,Cc1ccc(S(=O)(=O)N(CC(=O)NCc2cccnc2)C2CCCCC2)cc1,-30.3%
17,CCc1cc2c(=O)n(Cc3ccco3)c(SCC(=O)N(C)C3CCS(=O)(=O)C3)nc2s1 (stereo not drawn),-85.4%
18,O=C(CN1CCN(c2ccc(F)cc2)CC1)Nc1ccc2c(c1)OCCO2,14.1%
19,Cc1cccc[n+]1CCCCCCCCCC[n+]1ccccc1C.[Br-],20.8%
20,CC(CNC(=O)c1ccc(C#N)cc1)NC(=O)c1ccc(C#N)cc1 (stereo not drawn),-81.9%
21,O=C(COC(=O)c1ccc2ccccc2n1)c1ccc(F)cc1,-5.55%
